Calls of active or inactive are those of the source. Unless noted, no rule for the calls is given here.

This is an account of results in PubChem BioAssay.

A short description of test [1]: anti-His antibody binders, primary screen, artefact control for SMM control protein annotation, biochemical, small-molecule microarray, 635 nm fluorescence (AID 1128).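 Also: score merges feature fluorescence with signal-to-noise for each printed compound spot.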 Conditions: anti-His Alexa647 antibody binding, higher = more signal.
The test system of test [2] is Human papillomavirus type 1a E7 protein (residues 1-88). In words: HPV1a E7 small-molecule binders, primary screen, biochemical, small-molecule microarray, residues 1-88, 635 nm (AID 1129). Conditions: small-molecule microarray binding, fluorescence 635 nm; higher = more signal.
The target of test [3] is Focal adhesion kinase 1 (Homo sapiens) (UniProt Q05397). In words: small-molecule microarray binders of FAK, primary screen, biochemical, 635/667 nm fluorescence, BSA, DTT (AID 1130).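 Also: composite of spot emission at 667 nm and signal to noise over triplicate slides.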 Conditions: PTK2 binding, 635 nm fluorescence, higher = more signal.
Chain of Focal adhesion kinase 1 (Homo sapiens) (Q05397 whole entry, looked up): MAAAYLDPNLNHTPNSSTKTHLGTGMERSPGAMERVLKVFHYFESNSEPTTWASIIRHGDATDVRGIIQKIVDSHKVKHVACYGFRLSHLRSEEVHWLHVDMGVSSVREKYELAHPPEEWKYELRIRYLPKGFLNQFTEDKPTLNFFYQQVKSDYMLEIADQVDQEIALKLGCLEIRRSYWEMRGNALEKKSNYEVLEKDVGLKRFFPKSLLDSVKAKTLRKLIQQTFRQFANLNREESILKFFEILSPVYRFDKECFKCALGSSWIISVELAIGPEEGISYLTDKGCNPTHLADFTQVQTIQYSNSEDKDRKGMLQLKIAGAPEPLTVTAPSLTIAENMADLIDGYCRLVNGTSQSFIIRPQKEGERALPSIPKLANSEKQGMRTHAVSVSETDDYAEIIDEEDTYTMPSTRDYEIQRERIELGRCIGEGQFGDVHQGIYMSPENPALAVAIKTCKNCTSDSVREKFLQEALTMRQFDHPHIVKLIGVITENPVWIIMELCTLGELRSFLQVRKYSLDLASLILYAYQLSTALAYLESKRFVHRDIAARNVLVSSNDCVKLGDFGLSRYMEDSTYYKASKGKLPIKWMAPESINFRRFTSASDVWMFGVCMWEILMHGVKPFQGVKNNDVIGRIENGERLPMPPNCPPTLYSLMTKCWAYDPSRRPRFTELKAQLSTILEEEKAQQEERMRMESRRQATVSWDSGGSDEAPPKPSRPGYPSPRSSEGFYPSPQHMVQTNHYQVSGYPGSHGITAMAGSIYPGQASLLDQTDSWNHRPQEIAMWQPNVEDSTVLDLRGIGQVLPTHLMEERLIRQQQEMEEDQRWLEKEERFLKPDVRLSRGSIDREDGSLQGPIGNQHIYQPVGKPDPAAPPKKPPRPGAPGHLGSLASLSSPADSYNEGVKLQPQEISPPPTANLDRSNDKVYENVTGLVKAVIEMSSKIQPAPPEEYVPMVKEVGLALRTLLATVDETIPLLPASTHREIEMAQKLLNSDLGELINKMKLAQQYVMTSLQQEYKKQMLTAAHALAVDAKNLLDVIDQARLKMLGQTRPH
Test [4] deals with Fibrinogen (Alexa647-labelled). In words: fibrinogen binders on compound microarrays, profiling panel, artefact control for SMM control-protein annotation, biochemical, small-molecule microarray, 635/667 nm fluorescence (AID 1131).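 Also: z-score merges 667 nm fluorescence with per-spot signal-to-noise over triplicate slides.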 Conditions: fibrinogen-A647 binding fluorescence, higher = more signal.
Test [5] has as its target Follistatin (Homo sapiens) (UniProt P19883). In words: follistatin binders on small-molecule microarrays, primary screen, biochemical, small-molecule microarray, 635/667 nm fluorescence (AID 1132). The conditions noted are these: FST binding, 635 nm fluorescence, higher = more signal.
Test [6] has as its target Fibroblast growth factor 2 (Homo sapiens) (UniProt P09038). In words: FGF2 binders on small-molecule microarrays, primary screen, biochemical, small-molecule microarray, 635/667 nm fluorescence (AID 1133). Conditions: small-molecule microarray binding, FGF2, fluorescence 635/667; higher = more signal.
Test [7] can be described thus: mitochondrial membrane potential change in A549 cells, profiling panel, cell-based, JC-1 fluorescence, basal, 24 h, 100 nL (AID 1138).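 Also: A549 lung adenocarcinoma cells under basal conditions with no added stimulus; test concentration not given here.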 The conditions noted are these: higher = more signal.
A further test deals with Lefty1. The experiment in a line: Lefty1 binders on small-molecule microarrays, primary screen, biochemical, small-molecule microarray, 635/667 nm fluorescence (AID 1139). The conditions noted are these: small-molecule microarray binding, fluorescence 635/667; higher = more signal.
Test [8] relates to wheat germ agglutinin (Triticum aestivum), Alexa647-labelled. The experiment in a line: wheat germ agglutinin binders on compound microarrays, profiling panel, artefact control for SMM control-protein annotation, biochemical, small-molecule microarray, 635/667 nm fluorescence (AID 1140).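 Also: score merges 667 nm feature emission with signal to noise over triplicate slides.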 Conditions: WGA-A647 binding, 635 nm fluorescence, higher = more signal.
In test [9] the target is Luciferin 4-monooxygenase (Photinus pyralis) (UniProt P08659). The experiment in a line: firefly luciferase enzyme inhibitors, primary screen, biochemical, luminescence, purified enzyme, 2006 set (AID 1141).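 Also: cell-free assay with purified firefly luciferase at 100 ng per well in PBS; test concentration not given here.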 The conditions noted are these: SteadyGlo luminescence, 30 min, higher = more signal, called active from +8 up or from −8 down.
Chain of Luciferin 4-monooxygenase (Photinus pyralis) (P08659 whole entry, looked up): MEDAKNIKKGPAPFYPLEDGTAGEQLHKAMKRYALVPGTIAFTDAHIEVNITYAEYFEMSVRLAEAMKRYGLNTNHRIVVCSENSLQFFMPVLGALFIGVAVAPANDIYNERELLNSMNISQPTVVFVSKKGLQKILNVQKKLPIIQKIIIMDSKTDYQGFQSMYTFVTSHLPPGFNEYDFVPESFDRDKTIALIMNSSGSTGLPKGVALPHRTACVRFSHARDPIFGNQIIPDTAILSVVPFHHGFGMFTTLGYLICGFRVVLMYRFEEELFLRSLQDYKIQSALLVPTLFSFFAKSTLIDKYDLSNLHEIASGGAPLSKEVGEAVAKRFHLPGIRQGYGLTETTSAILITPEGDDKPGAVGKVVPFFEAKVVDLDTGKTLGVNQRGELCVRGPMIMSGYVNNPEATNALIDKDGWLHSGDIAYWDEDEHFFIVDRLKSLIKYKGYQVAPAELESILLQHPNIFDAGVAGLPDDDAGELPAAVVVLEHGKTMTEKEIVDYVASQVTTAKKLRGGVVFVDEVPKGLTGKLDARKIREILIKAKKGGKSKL
The subject of test [10] is Wnt5a (protein binding on small-molecule microarray). The experiment in a line: Wnt5a binders on small-molecule microarray, primary screen, biophysical, 635/667 nm fluorescence (AID 1142).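 Also: fluorescence read at 667 nm with signal to noise per printed feature.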 The conditions noted are these: 635 nm fluorescence, higher = more signal.
Test [11] can be described thus: cell viability in Huh7 cells, primary screen, cytotoxicity control for HCV replication inhibitor project, CellTiter-Glo luminescence, basal, 48 h (AID 1143).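 Also: Huh7 hepatoma cells carrying a hepatitis C replication reporter with no stimulus; test concentration not given here.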 The conditions noted are these: Huh7 HCV replicon, higher = more signal, called active from +8 up or from −8 down.
Test [12] is described as follows: P. aeruginosa biofilm formation inhibitors, primary screen, PAO1 strain, BacTiter-Glo luminescence, LB-PBS (AID 1144). The conditions noted are these: 12 h, higher = more signal.
Test [13] in a line: CREB reporter modulators without forskolin, primary screen, cell-based, PC12, CRE-LacZ reporter, unstimulated (AID 1145). Conditions: no forskolin, luminescence, 4.5 h, higher = more signal, called active from +8 up or from −8 down.
Test [14] in a line: CREB reporter modulators under forskolin, primary screen, cell-based, PC12, CRE-LacZ reporter, forskolin-stimulated (AID 1146).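 Also: PC12 cells with 6xCRE LacZ reporter stimulated by forskolin 10 µM; beta-galactosidase reporter signal reflecting CREB driven transcription.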 Conditions: luminescence, 4.5 h, higher = more signal, called active from +8 up or from −8 down.
Test [15] deals with Streptavidin (Streptomyces avidinii) (UniProt P22629). The experiment in a line: streptavidin binders on small-molecule microarray, primary screen, artefact control for SMM compound annotation, biophysical, 635/667 nm fluorescence (AID 1147).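 Also: signal reflects streptavidin binding to arrayed compounds as a control protein.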 Conditions: streptavidin binding, higher = more signal.
Chain of Streptavidin (Streptomyces avidinii) (P22629 whole entry, looked up): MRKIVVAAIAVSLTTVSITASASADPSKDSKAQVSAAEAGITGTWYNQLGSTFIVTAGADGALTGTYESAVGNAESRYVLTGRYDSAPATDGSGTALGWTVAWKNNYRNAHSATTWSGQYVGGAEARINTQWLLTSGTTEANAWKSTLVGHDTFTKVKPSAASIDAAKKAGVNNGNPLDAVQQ
Test [16] in a line: small-molecule binders of probe aInhba, primary screen, biochemical, small-molecule microarray, 635/667 nm fluorescence (AID 1148).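 Also: score merges 667nm spot fluorescence with signal-to-noise for antibody binding to printed compounds.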 The conditions noted are these: higher = more signal.
Test [17] deals with Torsin-1A (Homo sapiens) (UniProt O14656). In words: torsin A binders from cell lysate, primary screen, small-molecule microarray, wild-type, 635/667 nm (AID 1149). The conditions noted are these: COS7 hTOR1A-WT lysate, 635 nm fluorescence, higher = more signal.
Chain of Torsin-1A (Homo sapiens) (O14656 whole entry, looked up): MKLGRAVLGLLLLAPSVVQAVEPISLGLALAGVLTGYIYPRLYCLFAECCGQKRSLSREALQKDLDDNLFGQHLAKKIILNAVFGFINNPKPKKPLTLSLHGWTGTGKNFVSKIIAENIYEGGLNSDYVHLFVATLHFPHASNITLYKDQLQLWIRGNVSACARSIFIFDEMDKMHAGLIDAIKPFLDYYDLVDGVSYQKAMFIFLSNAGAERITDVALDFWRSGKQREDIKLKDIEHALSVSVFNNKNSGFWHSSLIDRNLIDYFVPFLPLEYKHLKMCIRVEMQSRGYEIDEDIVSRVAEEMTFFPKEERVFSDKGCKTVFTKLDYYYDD
Test [18] has the same target. The experiment in a line: small-molecule binders of mutant TOR1A in lysate, primary screen, cell lysate, small-molecule microarray, COS7 lysate, 635/667 nm fluorescence (AID 1150).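 Also: score pools 667 nm emission and signal to noise measuring lysate protein binding.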 The conditions noted are these: COS7 hTOR1A mutant lysate, 635 nm fluorescence, higher = more signal.
The subject of test [19] is Sonic hedgehog protein (Shh). The experiment in a line: small-molecule binders of Shh protein, primary screen, biochemical, small-molecule microarray, 635/667 nm fluorescence (AID 1151).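 Also: Shh protein binding to compounds spotted on small-molecule microarray slides; score combines spot fluorescence intensity with signal-to-noise across triplicate slides.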 The conditions noted are these: small-molecule microarray binding, 635 nm fluorescence; higher = more signal.

Chain of Follistatin (Homo sapiens) (P19883 whole entry, looked up): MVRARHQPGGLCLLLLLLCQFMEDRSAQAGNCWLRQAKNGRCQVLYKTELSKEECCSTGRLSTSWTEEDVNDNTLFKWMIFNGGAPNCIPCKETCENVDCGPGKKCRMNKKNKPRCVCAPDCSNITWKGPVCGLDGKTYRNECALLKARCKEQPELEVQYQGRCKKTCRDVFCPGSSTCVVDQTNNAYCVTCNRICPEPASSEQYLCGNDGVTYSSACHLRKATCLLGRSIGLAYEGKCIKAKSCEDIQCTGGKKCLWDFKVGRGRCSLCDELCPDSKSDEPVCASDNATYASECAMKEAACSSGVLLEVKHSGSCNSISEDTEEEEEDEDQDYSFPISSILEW
Chain of Fibroblast growth factor 2 (Homo sapiens) (P09038 whole entry, looked up): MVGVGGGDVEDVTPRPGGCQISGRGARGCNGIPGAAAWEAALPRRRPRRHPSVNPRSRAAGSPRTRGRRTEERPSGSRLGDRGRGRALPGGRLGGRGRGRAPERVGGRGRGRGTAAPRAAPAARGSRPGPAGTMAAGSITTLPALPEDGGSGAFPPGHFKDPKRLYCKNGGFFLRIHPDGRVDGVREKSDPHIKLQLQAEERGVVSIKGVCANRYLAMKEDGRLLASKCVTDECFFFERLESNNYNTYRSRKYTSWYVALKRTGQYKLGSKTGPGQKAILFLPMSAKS

As for `CC(C)CCC[C@@H](C)[C@H]1CC[C@@]2(C)C3=C(CC[C@]12C)[C@@]1(C)CC[C@H](OC(=O)c2ccc(N)cc2)C(C)(C)C1CC3` (stereo not given in full), the composite z-score was 0.467 in [1]; 0.398 in test [2]; 0.108 in test [3]; 0.483 in test [4]; 0.552 in test [5]; 0.612 in test [6]. For the same molecule, the composite z-score in the test with Lefty1 is 0.552; in test [8] it was 0.0599; in test [10], 0.279; in [15] it was 0.143; in [16], -0.208; with Torsin-1A (Homo sapiens) [17], 0.315. For the same molecule, the composite z-score came to 0.273 in the test with Torsin-1A (Homo sapiens) [18] and 0.49 in [19]. For the same molecule, the z-score in test [7] is 1.32; in test [9], -1.43 (inactive); in [11], -0.793 (inactive); in [12], -0.593 (inactive); in [13] it was 1.39 (inactive); in [14], -0.391 (inactive).

Turning to `COCCOC(=O)N1C(=O)[C@@]2(c3cc(C#CCCO)ccc31)[C@H](C(=O)N1CCc3cc(OC)c(OC)cc3C1)[C@H]1C(=O)O[C@H](c3ccccc3)[C@H](c3ccccc3)N1[C@@H]2c1ccc(OCCO)cc1`, the composite z-score is 0.768 in [1]; 1.08 in test [2]; 0.148 in test [3]; 0.786 in test [4]; 1.27 in test [5]; 1.29 in [6]. Further, the composite z-score with Lefty1 is 1.11; in [8] it was 0.774; in [10], 0.667; in [15], 0.675; in test [16], 0.077; with Torsin-1A (Homo sapiens) [17] it was 0.284. The composite z-score with Torsin-1A (Homo sapiens) [18] was 0.89; in test [19] it was 2.13. Moreover, the z-score is -0.236 in test [7]; -2.83 (inactive) in [9]; -2.99 (inactive) in test [11]; -1.11 (inactive) in test [12]; 0.362 (inactive) in test [13]; -1.27 (inactive) in test [14].

In the case of `COC(=O)[C@@]1(Cc2ccc(F)cc2)[C@H]2c3cc(C(=O)N(C)C)n(CCSCCO)c3C[C@H]2CN1C(=O)c1ccccc1`, the composite z-score in [1] was 2.06; in test [2] it was 0.674; in test [3] it was 0.879; in test [4], 0.241; in [5], 0.297; in test [6], -0.254. The composite z-score is -0.601 with Lefty1; 0.45 in test [8]; -0.0292 in test [10]; 0.352 in test [15]; -0.0001 in test [16]; 0.0627 with Torsin-1A (Homo sapiens) [17]. Moreover, the composite z-score is 0.387 with Torsin-1A (Homo sapiens) [18] and -0.509 in [19]. The z-score in test [7] was 0.554; in test [9] it was 0.0635 (inactive); in test [11] it was -0.259 (inactive); in test [12] it was -0.482 (inactive); in test [13], -0.565 (inactive); in test [14] it was 0.222 (inactive).

Consider `C=CCOC(=O)[C@H]1[C@@H]2C(=O)O[C@@H](c3ccccc3)[C@@H](c3ccccc3)N2[C@@H](c2ccc(OCCOC(=O)[C@H]3C[C@H]4C(=O)N[C@@H](CCCCN(C)C)C(=O)N4[C@H]3c3ccc(O)cc3)cc2)[C@]12C(=O)Nc1ccccc12`, for which the composite z-score was -0.127 in test [1]; 1.13 in test [2]; 0.806 in test [3]; -0.104 in test [4]; 1.43 in test [5]; 1.59 in test [6]. For the same molecule, the composite z-score in the test with Lefty1 is 1.5; in test [8], 0.0515; in [10] it was 0.468; in test [15], -0.0375; in test [16], 0.0748; with Torsin-1A (Homo sapiens) [17], 0.539. Further, the figures for the composite z-score (with Torsin-1A (Homo sapiens) [18]; in test [19]) were 0.674 and 1.42, respectively. Further, the z-score in test [7] was -0.58; in [9], -0.552 (inactive); in test [11], -1.73 (inactive); in test [12], -0.063 (inactive); in [13], -0.122 (inactive); in test [14] it was -0.322 (inactive).
